From PubChem BioAssay AID1851 (National Center for Advancing Translational Sciences (NCATS), 2009)
The whole screen tested about 16,000 compounds, of which about 4,000 (25%) were called active. Inconclusive results (about 26%) are left out. Only a sample is shown. Values without a mark were called inactive. The call rests on the fitted dose curve; in most records, active means well fitted curve in the direction sought with a large enough effect; inconclusive means small, poorly fitted or top-dose-only effect, or effect the other way; inactive means no such curve, though single readings can be large or run the other way.

target: Cytochrome P450 2C9 (Homo sapiens) (UniProt P11712); test: Cytochrome panel assay with activity outcomes; conditions: recombinant CYP, pro-luciferin dealkylation, luminescence, p450-cyp2c9; series mostly up to 57.1 µM
On the % scale 0 is the no-effect control and ±100 the full control effect.

Cytochrome P450 2C9 (Homo sapiens), sequence (P11712 whole entry, looked up): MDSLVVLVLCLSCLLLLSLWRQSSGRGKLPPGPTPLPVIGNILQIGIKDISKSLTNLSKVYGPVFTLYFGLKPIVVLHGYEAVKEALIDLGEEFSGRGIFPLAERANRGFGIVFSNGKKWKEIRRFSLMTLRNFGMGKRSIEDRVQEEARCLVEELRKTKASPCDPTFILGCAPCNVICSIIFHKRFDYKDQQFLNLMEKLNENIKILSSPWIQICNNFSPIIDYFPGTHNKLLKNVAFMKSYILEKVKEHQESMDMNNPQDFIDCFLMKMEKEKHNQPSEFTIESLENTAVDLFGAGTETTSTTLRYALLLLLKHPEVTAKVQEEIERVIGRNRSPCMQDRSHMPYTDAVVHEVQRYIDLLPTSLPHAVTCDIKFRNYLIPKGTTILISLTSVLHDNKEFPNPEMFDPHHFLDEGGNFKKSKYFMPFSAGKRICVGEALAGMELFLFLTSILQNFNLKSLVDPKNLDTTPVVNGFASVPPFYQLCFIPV

Q: For `CCNC(=O)O/N=C(\C)c1sc(-c2ccccc2)nc1C`, which AC50 is on record?
A: 8.91 µM (active)

Q: For `C=C(CC1(CNP(=O)(c2ccccc2)c2ccccc2)CC1)c1ccccc1`, which AC50 is on record?
A: 10 µM (active)

Q: Which AC50 does the source give for `COc1cc(C=C(C#N)C#N)cc(O)c1O` here?
A: 2.51 µM (active)

Q: How did the activity, negative = inhibition turn out when `O=c1[nH]oc2c1CCNC2` was run?
A: inactive

Q: How did the activity, negative = inhibition turn out when `C=C(C)CN1CC[C@@]23c4c5ccc(O)c4O[C@H]2c2[nH]c4ccccc4c2C[C@]3(O)[C@@H]1C5` was run?
A: inactive

Q: How did the AC50 turn out when `Cc1cc(OCC(=O)OC(C)C)c2c3c(c(=O)oc2c1)CCCC3` was run?
A: 2 µM (active)

Q: With `C[C@@]12C(=O)OC(=O)[C@]1(C)[C@H]1CC[C@@H]2O1` as the compound, how does the activity, negative = inhibition read?
A: inactive

Q: Which activity, negative = inhibition does the source give for `NC(N)=NCCN=C(N)N` here?
A: 3.96% [at 11.4 µM]

Q: `C[N+]1([O-])[C@@H]2CC(OC(=O)[C@@H](CO)c3ccccc3)C[C@@H]1[C@H]1O[C@H]12` (stereo not given in full) was tested. Which activity, negative = inhibition did it give?
A: inactive

Q: For `CC(C)C[C@H](NC(=O)N1CCCCCC1)C(=O)N[C@H](Cc1cn(C)c2ccccc12)C(=O)N[C@H](Cc1ccccn1)C(=O)O`, which AC50 is on record?
A: 6.31 µM (active)

Q: For `C[C@H](CN(C)C)C(C#N)(c1ccccc1)c1ccccc1`, which activity, negative = inhibition is on record?
A: -0.348% [at 11.4 µM]

Q: `CC[C@@H]1CN2CCc3cc(OC)c(OC)cc3[C@H]2C[C@@H]1C[C@H]1NCCc2cc(OC)c(OC)cc21` was tested. Which activity, negative = inhibition did it give?
A: inactive

Q: `O=C(Oc1ccccc1)N1CCC2(CCN(Cc3nccs3)CC2)CC1` was tested. Which activity, negative = inhibition did it give?
A: inactive

Q: Which activity, negative = inhibition does the source give for `COC(=O)N1CCC2(CCCN(C)C2)CC1` here?
A: inactive

Q: How did the activity, negative = inhibition turn out when `CNC(C)(C)Cc1ccccc1` was run?
A: inactive

Q: How did the activity, negative = inhibition turn out when `COc1cc2c(cc1OC)[C@@]13CCN4CC5=CCO[C@H](CC(=O)O)[C@@H]([C@H]1N2)[C@H]5C[C@H]43` was run?
A: -2.18% [at 11.4 µM]

Q: Which activity, negative = inhibition does the source give for `CC(=O)OCC1=C(C(=O)O)N2C(=O)[C@@H](N)[C@@H]2SC1` here?
A: 13% [at 25.6 µM]

Q: How did the activity, negative = inhibition turn out when `CCCCCCCC/C=C\CCCCCCCC(N)=O` was run?
A: inactive

Q: With `O=[N+]([O-])c1cc([As](=O)(O)O)ccc1O` as the compound, how does the activity, negative = inhibition read?
A: inactive

Q: For `Cn1cccc1CNCCc1ccccc1`, which activity, negative = inhibition is on record?
A: inactive

Q: With `CN(C)Cc1c[nH]c2ccccc12` as the compound, how does the activity, negative = inhibition read?
A: inactive

Q: With `COc1ccc2[nH]c3c(c2c1)CCNC3` as the compound, how does the activity, negative = inhibition read?
A: inactive

Q: `NC(N)=Nc1ccc2[nH]c3c(c2c1)C[C@]1(O)[C@@H]2Cc4ccc(O)c5c4[C@]1(CCN2CC1CC1)[C@H]3O5` was tested. Which activity, negative = inhibition did it give?
A: inactive

Q: How did the activity, negative = inhibition turn out when `CC[C@H]1CN2CC[C@@H]1C[C@H]2[C@@H](O)c1ccnc2ccc(OC)cc12` was run?
A: inactive

Q: For `c1ccc2nc(N3CCNCC3)ccc2c1`, which activity, negative = inhibition is on record?
A: inactive

Q: With `CN1C(=O)COc2c(C(=O)N[C@@H]3CN4CCC3CC4)cc(Cl)cc21` as the compound, how does the activity, negative = inhibition read?
A: inactive

Q: How did the activity, negative = inhibition turn out when `c1ccc(CCN2CCCCCC2)nc1` was run?
A: -1.38% [at 11.4 µM]

Q: `CCN1CCC2(CC1)NC(CO)(CO)CO2` was tested. Which activity, negative = inhibition did it give?
A: inactive

Q: For `O=P(O)(O)CCP(=O)(O)O`, which activity, negative = inhibition is on record?
A: -4.93% [at 11.4 µM]

Q: Which AC50 does the source give for `c1cc2cc(c1)C[n+]1ccc(c3ccccc31)NCc1ccc(cc1)CNc1cc[n+](c3ccccc13)C2` here?
A: 2.51 µM (active)

Q: Which AC50 does the source give for `O=C(Oc1ccccc1)N1CCC2(CC1)CN(Cc1ccncc1)C2` here?
A: 3.16 µM (active)

Q: Which activity, negative = inhibition does the source give for `COC(=O)[C@@H]1[C@@H]2C[C@H]3c4[nH]c5cc(OC)ccc5c4CCN3C[C@@H]2C[C@H](OC(=O)/C=C\c2cc(OC)c(OC)c(OC)c2)[C@H]1OC` here?
A: inactive

Q: For `CCN1C[C@]2(C)CC[C@@H](O)[C@]34[C@@H]5CC6[C@@H](OC)C[C@@](O)([C@H]5[C@@H]6O)[C@@H](C[C@@H]23)[C@H]14`, which activity, negative = inhibition is on record?
A: inactive

Q: For `N[C@@H](Cn1ccc(=O)n(Cc2ccc(C(=O)O)cc2)c1=O)C(=O)O`, which activity, negative = inhibition is on record?
A: inactive

Q: `CC(O)(CS(=O)(=O)c1cccc(C(F)(F)F)c1)C(=O)Nc1ccc(C(F)(F)F)cc1` (stereo not given) was tested. Which AC50 did it give?
A: 11.2 µM (active)

Q: `C[C@@]12CC[C@H]3[C@@H](CC=C4C[C@H](OS(=O)(=O)O)CC[C@]43C)[C@H]1CCC2=O` was tested. Which activity, negative = inhibition did it give?
A: inactive

Q: Which activity, negative = inhibition does the source give for `N[C@@H](Cc1ccccc1)P(=O)(O)O` here?
A: -8.88% [at 11.4 µM]

Q: How did the activity, negative = inhibition turn out when `CN(C)CC/C=C1\c2ccccc2Sc2ccc(Cl)cc21` was run?
A: 7.34% [at 11.4 µM]

Q: Which AC50 does the source give for `C/C(=N\OC(=O)NC(C)C)c1sc(-c2ccc(Cl)cc2)nc1C` here?
A: 7.08 µM (active)

Q: For `CP(=O)(O)C1=CCNCC1`, which activity, negative = inhibition is on record?
A: inactive

Q: How did the activity, negative = inhibition turn out when `Nc1nc(N)c(Cn2ccnc2)c(=O)[nH]1` was run?
A: -12.8% [at 11.4 µM]

Q: How did the activity, negative = inhibition turn out when `CC(C)[C@]1(O)[C@@H](OC(=O)c2ccc[nH]2)[C@]2(O)[C@@]3(C)C[C@@]4(O)O[C@@]5([C@H](O)[C@@H](C)CC[C@]35O)[C@]2(O)[C@]41C` was run?
A: 13.6% [at 11.4 µM]

Q: `O=C(c1ccccc1)[C@H]1[C@H](c2ccccc2[N+](=O)[O-])N1C1CCCCC1` (stereo not given in full) was tested. Which activity, negative = inhibition did it give?
A: -9.93% [at 11.4 µM]

Q: `CC(=O)[C@@H]1CC[C@@H]2[C@@H]3CC=C4C[C@H](OS(=O)(=O)O)CC[C@@]4(C)[C@H]3CC[C@]21C` was tested. Which activity, negative = inhibition did it give?
A: inactive

Q: Which activity, negative = inhibition does the source give for `CCCN1CC[C@@H]2c3cc(O)ccc3CC[C@H]21` here?
A: inactive

Q: With `O=C(O)c1ccccc1-c1c2cc(Br)c(=O)cc-2oc2[c]([Hg])c(O)c(Br)cc12` as the compound, how does the AC50 read?
A: 0.631 µM (active)

Q: With `CC(C)C[C@H](NP(=O)(O)O[C@@H]1O[C@@H](C)[C@@H](O)[C@@H](O)[C@H]1O)C(=O)N[C@@H](Cc1c[nH]c2ccccc12)C(=O)O` as the compound, how does the activity, negative = inhibition read?
A: inactive

Q: How did the activity, negative = inhibition turn out when `CC[C@@H]1[C@@H]2C[C@H]3[C@H]4N(C)c5ccccc5[C@@]45C[C@@H]([C@@H]2[C@@H]5O)N3[C@H]1O` was run?
A: inactive

Q: `Cc1nccc2c1[nH]c1ccccc12` was tested. Which activity, negative = inhibition did it give?
A: inactive

Q: For `O=C(O)c1cc[c]([Hg][S]c2ncnc3nc[nH]c23)cc1`, which AC50 is on record?
A: 1.26 µM (active)

Q: For `COCCCn1c(N)c(C(=O)Nc2sc3c(c2C(=O)OC)CCCC3)c2nc3ccccc3nc21`, which AC50 is on record?
A: 2.24 µM (active)

Q: Which activity, negative = inhibition does the source give for `CC(C)NC(=O)N1CCC2(CC1)CCN(C(=O)Oc1ccccc1)CC2` here?
A: inactive

Q: Which AC50 does the source give for `CC(C)c1ccc(C(c2c(O)c3ccccc3oc2=O)c2c(O)c3ccccc3oc2=O)cc1` here?
A: 3.16 µM (active)

Q: `NC(N)=NCCC[C@H](N)C(=O)O` was tested. Which activity, negative = inhibition did it give?
A: inactive

Q: How did the activity, negative = inhibition turn out when `CN(N=O)C(=O)N[C@H]1C(O)OC(CO)[C@@H](O)[C@H]1O` (stereo not given in full) was run?
A: inactive
